Source: PubChem BioAssay AID504558 (Broad Institute, 2011)
About 2,400 (0.69%) of roughly 350,000 compounds were called active. This is one part of a sample in which actives are shown more often than they occur. A number with no mark means an inactive call. Cut-off read from the data, not from the text of the source: active = inhibition above about 41%; inconclusive = no clear call, values can overlap the other calls; inactive = below that.

Experiment: blockers of LMP1-induced NF-kB reporter signal – cell-based, luminescence, single point, primary screen (AID 504558);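 note: 0% = neutral control wells and 100% = reference inhibitor control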
Conditions: LMP1-induced NF-kappaB luciferase reporter cells, at 12.5 µM, stronger effect = higher value

SMILES	inhibition
CCN(CC)c1ccc(/C=N/NC(=O)c2cnccn2)c(O)c1	66.9% (active)
Cc1cc(C)c2cc(C#N)c(N3CCNCC3)nc2c1	-5.81%
CC(C)OCC(O)CN1CCN(C(c2ccccc2)c2ccccc2)CC1 (stereo unspecified)	-3.08%
COc1ccc(C(=O)Nc2cccc(/C=C(/CCC(=O)O)c3nc4ccccc4s3)c2)cc1	-6.71%
O=C(c1cccs1)N1C[C@H](n2cc(C3CC3)nn2)[C@@H](O)C[C@@H]1c1ccccc1	5.6%
C[C@@H]1CN([C@@H](C)CO)C(=O)CCCn2nncc2CO[C@H]1CN(C)Cc1ccc(C(F)(F)F)cc1	-1.15%
COc1ccc(C(=O)/C=C/Nc2ccccn2)cc1	67% (active)
CN1OC[C@@H]2CN(C(=O)c3ccc(-c4ccccc4)cc3)[C@H](c3ccc(-c4cccc(F)c4)cc3)C[C@@H]21	-3.6%
CCN(Cc1ccncc1)C(=O)CCc1ccccc1	78.9% (active)
CCOC(=O)c1cnc(-n2nc(C)cc2C)nc1NNc1cc(C)nc(-c2ccccc2)n1	73.6% (active)
O=C(N/N=C/c1ccccn1)C12CC3CC(CC(C3)C1)C2	-4.71%
C=CC(=O)OCCOCCOCCOCCOC(=O)C=C	83.3% (active)
O=C(N/N=C/c1ccccn1)c1cccc(NC(=O)c2ccc(Cl)cc2)c1	-0.655%
COc1ccc2c(c1OC)C(=O)OC2Nc1nc(-c2ccccc2)cs1 (stereo unspecified)	22.9%
CC(C)=CCc1ccc(O)c(=O)cc1C(C)C	52.9% (active)
C/C(COc1ccccc1)=N\NC(=O)c1nnn(-c2nonc2N)c1-c1ccc(C)cc1	4.25%
COc1cc2ccc(C(C)=O)c(O)c2cc1OC	3.32%
Cc1ccc2nc(-c3ccc(Br)cc3)cn2c1	63.8% (active)
CCOC(=O)C1CCN(C(=O)CC2C(=O)N(Cc3ccccc3)C(C)c3nc4ccccc4n32)CC1 (stereo unspecified)	14.1%
Clc1cccc(-c2nc(NCC3CCCO3)c3ccccc3n2)c1 (stereo unspecified)	-0.333%
CCC(C)NC(=O)C1c2ccccc2C(=O)N1Cc1ccccc1 (stereo unspecified)	30.9%
O=c1[nH]c2ccccc2n1C1CCN(CCOc2ccccc2)CC1	5.46%
CCN(CC)C(=O)C1=C(C)N(Cc2ccccc2)C(=O)C(CC(=O)NC(c2ccccc2)c2ccccc2)C1 (stereo unspecified)	2.92%

SMILES	inhibition
CCC(=O)c1ccc(OCC(O)CN2CCN(c3cccc(C(F)(F)F)c3)CC2)cc1 (stereo unspecified)	1.92%
Cc1ccc(C(=O)NNC2=Nc3cc([N+](=O)[O-])ccc3OC2)cc1	-21.3%
Cc1ccc(CN(C)C[C@@H]2OCc3cnnn3CCCC(=O)N([C@@H](C)CO)C[C@H]2C)cc1	0.256%
O=C(Nc1nnc(-c2ccccc2F)s1)c1ccccc1F	-3.53%
CC1CCCC(NC(=O)COC(=O)c2ccccc2C(=O)N(C)C2CCCCC2)C1C (stereo unspecified)	-11.2%
O=C(CSCc1ccccc1)N1CCc2ccccc21	-29.9%
O=C(Nc1ccc(Cl)cn1)c1ccccc1-c1ccccc1	3.03%
O=C1CC[C@@H](C(=O)N2CSC[C@@H]2C(=O)Nc2ccc(C(F)(F)F)cc2)N1	-8.12%
COc1cccc(-n2c(=S)[nH]c3c(oc4ccccc43)c2=O)c1	-10.2%
COc1ccc(C(=O)OCC(=O)c2cc(C)n(CC3CCCO3)c2C)cc1[N+](=O)[O-] (stereo unspecified)	12.7%
CCOC(=O)C1CCN(C(=O)c2ccc3c(=O)n4nc(Nc5ccccc5CC)sc4nc3c2)CC1	0.7%
Cc1ccn2cc(C(=O)NC3CCN(Cc4ccccc4)CC3)nc2c1	5.73%
COc1ccc(C(=O)NC2CCCc3c2cnn3-c2cccc(C)c2C)c(OC)n1 (stereo unspecified)	47.8% (active)
O=C1c2ccccc2C(O)N1Cc1ccccc1 (stereo unspecified)	49.7% (active)
CN1CCN(c2ccncc2S(=O)(=O)N2CCCC2)CC1	-0.542%
O=C(CSc1c2c(nc3ccc(Cl)cc13)CCCC2)NCc1ccco1	19.1%
CCN(CC)C(=O)c1sc2nc(-c3ccccc3)ccc2c1N	-15.3%
CCCCCCn1c(=O)n2n(c1=O)C[C@]1(OC(=O)NCc3ccc(OC)c(OC)c3)CN(S(=O)(=O)c3ccc(C)cc3)C[C@]1(O)C2	-11.4%
CCCc1ccc(S(=O)(=O)N2CCN(C(=O)c3cc(C)on3)CC2)cc1	-4.88%
O=C(CSc1ncnc2sccc12)N1CCN(C(=O)c2cccs2)CC1	69.5% (active)
C[C@@H]1CN([C@H](C)CO)S(=O)(=O)c2ccc(C#CC3CCCCC3)cc2O[C@H]1CN(C)C(=O)Cc1ccncc1	-11.3%
Cc1cc(=O)[nH]c(=S)[nH]1	80.5% (active)
Cc1cccc(N(CC(=O)N2CCCC2)S(C)(=O)=O)c1C	-6.4%

SMILES	inhibition
CC(C)C1CCN(C(=O)C2CCC(=O)N(C3CCCCCC3)C2)CC1 (stereo unspecified)	-25.4%
COc1ccc(/C=C2\CCc3ccccc3C2=O)c(OC)c1OC	-2.98%
O=C(Nc1ccccc1Cl)/C(Cl)=C(\Cl)S(=O)c1ccccc1 (stereo unspecified)	69.1% (active)
C[C@@H]1CN([C@H](C)CO)C(=O)CCCn2nncc2CO[C@@H]1CN(C)C(=O)OCc1ccccc1	3.33%
O=C(c1cccs1)N1CCN(Cc2ccc3c(c2)OCO3)CC1	2.81%
Cc1ccc(C(=O)N2CCCc3ccccc32)c(Cl)c1	6.82%
C[C@H]1NS(=O)(=O)c2cc(Cl)ccc2O[C@@H]1c1ccccc1	-0.001%
O=C(c1cc(-c2ccc(O)cc2)on1)N1CCCc2ccccc21	83.9% (active)
CC(=O)c1ccccc1NC(=O)COC(=O)C1COc2ccccc2O1 (stereo unspecified)	-0.0295%
CC1CC(NC(=S)N(C)C)CC(C)(C)C1 (stereo unspecified)	-2.42%
Cc1ccccc1C(=O)NC(=S)NC1CC1	2.37%
CC1CCCN(C(=O)CN2C(=O)c3ccccc3S2(=O)=O)C1 (stereo unspecified)	-11.4%
O=C(OCc1cn([C@@H]2C[C@H](c3ccc(Cl)cc3)N(Cc3cccs3)C[C@H]2O)nn1)c1ccccc1	3.08%
COc1cccc(-c2nnc(NC(=O)c3ccc(S(=O)(=O)N(CC(C)C)CC(C)C)cc3)o2)c1	44.9% (active)
NC(=O)C1(Nc2ccc(-c3ccccc3)cc2)CCCC1	0.238%
C[C@H](CO)N1C[C@H](C)[C@@H](CN(C)Cc2ccc3c(c2)OCO3)OCc2cnnn2CCCC1=O	4.06%
CC(C)n1cnc2c(Nc3cccc(Cl)c3)nc(N(CCO)CCCO)nc21	-2.02%
C[C@H]1CN([C@@H](C)CO)C(=O)CCCn2cc(nn2)CO[C@@H]1CN(C)S(=O)(=O)c1cccs1	5.02%
COc1ccc(C(=O)Nc2cc(C)c(NC(=O)c3ccccc3OC)cn2)cc1	40.6% (active)
O=C(Cn1ccc([N+](=O)[O-])n1)NCc1cccs1	-5.11%
N=C1C(c2nc3ccccc3s2)=C(O)CN1NC(=O)c1ccc([N+](=O)[O-])cc1	-6.15%
Cc1ccc(S(=O)(=O)/N=C2\C=C(NS(=O)(=O)c3ccc(C)cc3)C(=O)c3ccccc32)cc1	-0.482%
Cc1ccc(-c2ccc(CN3C(C(C)C)C(=O)N(Cc4cn(CCC5OCCCO5)nn4)CCS3(=O)=O)cc2)cc1 (stereo unspecified)	3.16%

SMILES	inhibition
Cc1ccccc1-n1nc(C)c2cc(C(=O)NC3CC3)sc21	48.8% (active)
NC(=O)C1(Nc2ccc([N+](=O)[O-])cc2)CCCC1	58.8% (active)
C[C@H]1Cn2cnc(C(=O)N[C@@H](Cc3c[nH]c4ccccc34)C(=O)OC(C)(C)C)c2C(=O)N1	-25.3%
COc1cc2nnn(-c3ccncc3)c2cc1OC	-4.43%
CCN(CC)C(=O)C1=C(C)N(Cc2ccc(OC)cc2)C(=O)C(CC(=O)NCCCCc2ccccc2)C1 (stereo unspecified)	-3.18%
Cc1ccc2cc(/C=N/Nc3ccc(C(=O)O)cc3)c(Cl)nc2c1	-63.4%
Cc1ccc([C@H]2C[C@H](O)[C@@H](n3cc(COC(=O)c4ccccc4)nn3)CN2C(=O)C2CCCCC2)cc1	7.15%
C(=N\Nc1ccc2ccccc2n1)/c1ccc2c(c1)OCO2	43.9% (active)
Cc1ccc(-c2nnn(CC(=O)N(Cc3ccco3)C(C(=O)NC(C)(C)C)c3ccncc3)n2)o1 (stereo unspecified)	54.6% (active)
COc1ccc(NC(=O)C(NC(C)=O)C(=O)NCc2ccccc2Cl)cc1 (stereo unspecified)	-2.84%
COc1ccc(CN2C(=O)C(CC(=O)NCCCCc3ccccc3)CC(C(=O)N3CCOCC3)=C2C)cc1 (stereo unspecified)	-8.73%
CCc1nnc(NC(=O)c2cc(S(=O)(=O)N3CCCCC3)ccc2C)s1	2.74%
CC(=O)CC[C@@H](C)O[C@@H]1OC(C)[C@H](O)CC1O (stereo partly specified)	85.2% (active)
CC[C@]1(C(=O)OC)[C@H]2C(=O)N(Cc3ccccc3)C(=O)[C@H]2[C@H]2CN=C(SCc3ccccc3)N21	-0.0665%
C/C(=N\NC(=O)c1ccccc1F)c1ccccn1	48.6% (active)
CSc1nnc2ccc(-c3ccc(C)cc3)nn12	2.32%
CC(C)=CCc1c(O)c(CC=C(C)C)c2occ(-c3ccc(O)cc3)c(=O)c2c1O	-4.63%
CC1c2nc3ccccc3n2C(CC(=O)NCCCN2CCOCC2)C(=O)N1Cc1ccccc1 (stereo unspecified)	0.985%
O=NN(CCCl)C(=O)NCCc1cccc[n+]1[O-]	1.36%
CCc1nnc(NC(=O)c2ccc(S(=O)(=O)NC3CCCCC3)cc2)s1	-6.69%
COc1cccc(OC)c1C(=O)N1CCN(Cc2ccccc2F)CC1	2.93%
Cc1cccc(NC(=O)C2CCCN2S(=O)(=O)c2ccc(F)cc2)c1C (stereo unspecified)	-1.63%
